# From PubChem
# SMARCA2 activ – increases SMARCA2 function in MMTV reporter cells. activation, % at 9.1 µM. MG213 cells, MMTV-luciferase reporter, dexamethasone, overnight. 1% of 370,000 active; in the data active = activation above about 7.8%;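 also: 0% = vehicle wells and 100% = reference activator wells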
# dFosB activator – enhances mouse delta FosB homodimer DNA binding. AID 493131. P13346. activation, % at 25 µM. 0.99% of 340,000 active. purified delta FosB, TAMRA-CDK5 oligo fluorescence polarization; percent of positive-control signal above neutral wells;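 active = mean activation above about 17%, with every replicate also reaching it, limit read from the data, passing the limit was not always enough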
# CDK5 inh – blocks human CDK5/p35 kinase activity; inhibition, % at 10 µM; Q00535+Q15078; Recombinant CDK5/p35, ADP-Glo luminescence, 60 min; 0.01% of 330,000 active;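 active = highest replicate inhibition of at least 50% and at least 75% of replicates reaching 50%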;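 also: plate controls were DMSO neutral control for no effect and GW8510 at 10 µM for full effect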
# Dyrk1A ADPGlo – blocks rat Dyrk1A kinase activity; 0.43% of 310,000 active; ADP-Glo luminescence, NFATc1 peptide; AID 504441; inhibition, % at 12.5 µM; Q63470; in the data active = inhibition above about 50%;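 also: plate controls were vehicle with enzyme for no effect and no enzyme for full effect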
# esBAF inh – blocks esBAF chromatin remodeling in mouse ES cells | Bmi1-luciferase knock-in reporter, 24 h; 100% = twice the neutral-well signal | 2% of 350,000 active | AID 602393 | reporter increase, % at 12.5 µM; in the data active = activation above about 40%;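 also: 0% = median of the plate's neutral control wells and 100% = double that signal; a rise in the Bmi1 reporter signal indicates esBAF inhibition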
# Rtt109 HAT inh – C. albicans Rtt109 histone acetyltransferase inhibition | Q5AAJ8 | purified Rtt109/Vps75, ThioGlo CoA-SH fluorescence, 4 h | inhibition, % at 34.9 µM | 0.16% of 330,000 active;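 active = inhibition of at least 50% in every replicate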
# Target sequence (Q5AAJ8 whole entry, looked up): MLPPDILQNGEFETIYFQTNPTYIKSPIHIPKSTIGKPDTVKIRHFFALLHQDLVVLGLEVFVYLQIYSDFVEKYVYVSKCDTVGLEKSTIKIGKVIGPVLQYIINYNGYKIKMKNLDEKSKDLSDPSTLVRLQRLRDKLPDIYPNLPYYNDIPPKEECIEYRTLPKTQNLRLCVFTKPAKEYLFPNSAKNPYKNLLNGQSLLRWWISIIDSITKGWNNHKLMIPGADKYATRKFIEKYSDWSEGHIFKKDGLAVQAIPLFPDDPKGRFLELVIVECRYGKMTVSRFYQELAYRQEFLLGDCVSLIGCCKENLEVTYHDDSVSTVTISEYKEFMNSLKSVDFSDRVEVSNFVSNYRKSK
# The depositor's hits bear a star; x = no result shown. Sampled rows, rich in hits. Any-hit rate of the full collection: about 3.2%.
SMILES,SMARCA2 activ,dFosB activator,CDK5 inh,Dyrk1A ADPGlo,esBAF inh,Rtt109 HAT inh
CC(C)OCCCn1c(-c2ccco2)nc2nc3ccccc3nc21,7.9*,-25.0,-0.7,4.8,-6.9,-4.8
CN(C[C@H]1[C@@H](c2ccccc2)[C@@H](CO)N1C(=O)C1CC1)C(=O)c1ccccn1,x,x,x,x,-6.3,x
COc1nc(-c2ccccc2)ccc1-c1noc(-c2ccco2)n1,3.0,-12.1,-2.4,-1.7,76.2*,3.3
c1ccc(OCCNc2ccn3nc(-c4cccs4)cc3n2)cc1,-7.0,x,x,x,64.0*,x
Cc1ccc(N2C(=O)c3ccccc3NC2C(C)Cc2ccc3c(c2)OCO3)cc1 (centres undefined),0.2,4.9,1.9,-3.6,52.0*,-16.6
O=C(COC(=O)c1c(F)cccc1Cl)NC1CCCC1,-1.5,-3.1,-0.4,1.7,49.6*,11.8
O=C(COc1ccccc1)Nc1nc2ccccc2[nH]1,7.8*,6.0,2.5,0.9,49.1*,-7.3
O=C(C[C@@H]1C[C@H]2c3cc(NC(=O)NC4CCCC4)ccc3O[C@H]2[C@H](CO)O1)NCc1ccncc1,x,x,x,x,-2.0,x
COC(=O)c1ccc(CN2C(=O)NC3(CCC(C)CC3)C2=O)o1 (centres undefined),-1.0,1.6,0.1,2.8,1.5,-2.9
CCCCNC(=O)CCC(=O)Nc1ccc2nc(N3CCN(C)CC3)cc(C)c2c1,1.7,-4.8,0.6,0.1,1.1,-3.0
Cc1ccc(NCC(=O)N/N=C\C(Br)=C\c2ccccc2)cc1,-1.4,-10.2,-0.8,-6.1,54.6*,-0.7
C[C@@H]1CN([C@H](C)CO)C(=O)c2cc(NC(=O)c3ccncc3)ccc2O[C@@H](C)CCCCO[C@H]1CN(C)S(=O)(=O)c1ccccc1,x,x,x,x,1.0,x
CCc1ccc(NC(=O)NC2CCCCCCC2)cc1,6.2,4.4,-2.6,13.0,57.9*,9.0
CCCn1c(=O)c(C(=O)Nc2ncccc2C)c(O)c2ccccc21,0.6,-14.0,1.2,-0.5,x,-2.3
Cc1noc(C)c1NC(=O)Nc1ccc2c(c1)CC(=O)N([C@H](C)CO)C[C@H](C)[C@@H](CN(C)C(=O)Nc1ccc(C(F)(F)F)cc1)O2,x,x,x,x,-8.4,x
CCOc1cc(-c2noc(N)c2C(=O)OC)cc(OCC)c1OCC,-1.6,-14.5,-1.7,-9.9,-6.5,1.8
COc1ccc2sc3ccccc3c(=O)c2c1,2.3,-16.8,1.0,12.2,34.0,1.0
COc1cccc(S(=O)(=O)N[C@H]2CC[C@H](CCn3cc(-c4ccc(F)cc4)nn3)O[C@H]2CO)c1,x,x,x,x,6.5,x
Cc1ccc(S(=O)(=O)Nc2ccc3c(c2)C(=O)N(C)[C@H]2CC[C@@H](CC(=O)O)O[C@@H]2CO3)cc1,x,x,x,x,0.9,x
COc1ccc([C@H]2Cc3cccc(O)c3C(=O)O2)cc1O,4.2,-4.8,0.2,10.6,55.1*,5.4
COCC(=O)N1C[C@@H]2[C@H](c3ccccc31)[C@H](CO)N2Cc1ccccc1Cl,x,x,x,x,-4.6,x
Nc1nc(N)c(N=Nc2ccccc2)c(=O)[nH]1,-2.5,9.1,0.6,11.4,-2.8,3.2
O=C(Nc1ccc(S(=O)(=O)NC2=NCCCCC2)cc1)c1ccc(Cl)c([N+](=O)[O-])c1,3.0,-9.0,-0.5,-3.7,-2.4,-0.2
O=C(COC(=O)c1ccccc1Cl)NC1CCCCCC1,1.9,-6.8,0.1,1.2,69.4*,6.4
Cc1cccc(C=NOCCc2ccccc2)n1,2.1,-4.1,0.7,2.1,65.8*,-3.6
SMILES,SMARCA2 activ,dFosB activator,CDK5 inh,Dyrk1A ADPGlo,esBAF inh,Rtt109 HAT inh
O=C(Nc1ccccc1)Nc1ccc2nnsc2c1,1.7,-11.7,-0.2,30.7,73.1*,0.3
O=C(Nc1ccc2c(c1)OCO2)N[C@H]1CC[C@@H](CCNC(=O)C2CCCCC2)O[C@H]1CO,x,x,x,x,7.2,x
COc1cccc(NC(=O)c2oc3ccccc3c2NC(C)=O)c1,x,1.6,-0.3,0.6,32.4,-0.2
CCc1nnc(NC(=S)Nc2ccccc2)s1,7.8*,7.6,2.1,-5.5,x,-16.7
c1csc(C2Nc3cccc4cccc(c34)N2)c1,-4.2,36.4*,2.7,13.4,-3.7,-7.6
Nc1c(C(=O)O)sc2nc3c(cc12)CCCC3,-3.4,x,x,x,x,x
COc1ccc(C#Cc2ccc3c(c2)O[C@@H](CN(C)C(=O)Nc2cccc(OC)c2)[C@@H](C)CN([C@@H](C)CO)S3(=O)=O)cc1,x,x,x,x,17.6,x
COc1ccc(C(=O)C(CCC(CNC(C)(C)C)C(=O)c2ccc(OC)cc2)CNC(C)(C)C)cc1 (centres undefined),-8.7,3.2,-1.8,-5.1,x,61.7*
C[C@@H]1CN([C@@H](C)CO)C(=O)c2cc(NC(=O)CCN3CCOCC3)ccc2O[C@@H]1CN(C)C(=O)NC1CCCCC1,x,x,x,x,-1.8,x
Cc1nn(Cc2ccccc2Cl)c2sc(C(=O)NC(C)(C)C)cc12,0.7,-13.4,0.9,0.8,x,-0.3
COCc1cc(C)nc2sc(C(=O)Nc3nccs3)c(N)c12,0.2,-13.7,-0.9,0.7,55.7*,-2.9
c1cncc(-c2cccnc2)c1,-0.9,5.2,-2.3,-2.1,1.5,2.9
CN(C)CCCN(C(=O)c1ccc(S(=O)(=O)N2CCc3ccccc3C2)cc1)c1nc2c(F)cc(F)cc2s1,x,37.4*,-0.3,15.8,6.5,3.4
Cn1c(N=Nc2ccc(N3CCOCC3)cc2)[n+](C)c2ccccc21,-1.0,40.3*,20.1,1.9,x,1.9
Cc1ccccc1CN1C(=O)c2ccccc2C1c1nnnn1-c1ccc2c(c1)OCCO2 (centres undefined),7.9*,x,x,x,x,x
O=C(Nc1ccc(O)c(-c2nc3ccccc3s2)c1)c1cc(=O)c2ccccc2o1,-2.6,-0.1,0.6,-10.0,x,56.0*
CCC(=O)Nc1ccc2c(c1)C(=O)N(C)C[C@H](OC)[C@@H](C)CN(C(=O)c1ccncc1)[C@@H](C)CO2,x,x,x,x,-4.0,x
CC(=O)c1cccc(OCc2cc(C(=O)N(C)CCC3CCOCC3)no2)c1,1.2,-9.8,1.1,-2.6,52.4*,24.4
COc1ccc(NC(=O)N(C)C[C@@H]2Oc3ccc(NS(=O)(=O)c4cn(C)cn4)cc3CC(=O)N([C@H](C)CO)C[C@@H]2C)cc1,x,x,x,x,-8.3,x
CC(=O)Nc1ccc2nc(-c3cccs3)[nH]c2c1,5.3,6.1,0.8,3.6,26.3,12.7
N#Cc1ccc(-c2ccc3c(c2)[C@@H]2[C@@H](CCN2C(=O)c2ccncc2)[C@H](CO)N3)cc1,x,x,x,x,-1.9,x
Cn1cc(SCC(=O)Nc2nccs2)c2ccccc21,5.3,-6.0,0.8,3.3,67.9*,-7.6
Cc1ccccc1C(=O)O/N=C(\N)c1ccc([N+](=O)[O-])cc1,0.3,-4.1,-1.1,x,56.6*,4.8
CN=C1S/C(=C\c2ccc(OCC(=O)OC)c(OC)c2)C(=O)N1C,3.5,-5.0,-0.7,-0.2,-1.2,11.3
